The nature of test [1]: AP1 Signaling Pathway (AID 357; active = well fitted curve in either direction with a large enough effect, not every such curve was filed as active;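 note: ME-180 reporter cells stimulated with EGF at its EC50 level; % is set by controls: 0 for no effect and ±100 for the full control effect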). To be noted: ME-180 AP-1-bla reporter, EGF-induced, beta-lactamase ratio, 5 h; series mostly up to 17.2 µM. The gist of the method:
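Read-out was the 460nm/530nm emission ratio (excitation 405nm) after CCF4 loading for 2.5 hours at room temperature. Cells carried an AP-1-driven beta-lactamase reporter, were stimulated with EC50 EGF plus compound for 5 hours, and AC50 values came from titrations.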

Test [2] has as its target Cytochrome P450 1A2 (Homo sapiens) (UniProt P05177). Put plainly: p450-cyp1a2 (AID 410).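 Note: -100% = full effect of reference inhibitor.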 The note with it: recombinant CYP1A2, luciferin-ME demethylation, luminescence; series mostly up to 25.6 µM. The gist of the method:
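Read-out is luminescence from luciferin produced by CYP1A2 demethylation of Luciferin-ME (100uM, at Km). Detection reagent stopped the 60 min NADPH-dependent reaction; signals were normalized to 57 uM furafylline.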

The nature of test [3]: NFAT Signaling Pathway (AID 444; active = well fitted curve in either direction with a large enough effect, not every such curve was filed as active;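 note: carbachol stimulus at about its EC50 of 1 µM final; % is set by controls: 0 for no effect and ±100 for the full control effect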). The note with it: Jurkat NFAT-bla M1, carbachol, beta-lactamase ratio, 5 h. The gist of the method:
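Jurkat cells carrying an NFAT-driven β-lactamase reporter and co-transfected muscarinic M1 receptor were treated with compound plus carbachol (1 uM final, an EC50 level) for 5 h at 37 °C. CCF4 loading followed for 1 h at RT; 460/530 nm ratio gave %activity.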

A short description of test [4]: Stat Signaling Pathway (AID 446; active = well fitted curve in either direction with a large enough effect, not every such curve was filed as active;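 note: ME-180 cervical cancer cells given 40 pM IL-6 alongside compound; SIE-controlled beta-lactamase reporter measured as 460/530 nm FRET emission ratio; % is set by controls: 0 for no effect and ±100 for the full control effect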). The note with it: ME-180 (cervical carcinoma) SIE beta-lactamase reporter, IL-6 stimulated, 5 h; series mostly up to 17.2 µM. An outline of the steps:
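Compound effects on IL-6-induced STAT reporter activity were measured in ME-180 cells. After overnight culture, cells were co-treated with 40 pM IL-6 for 5 hrs before beta-lactamase substrate loading at room temperature.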

The target of test [5] is Mitogen-activated protein kinase 10 (Mus musculus) (UniProt Q61831). Put plainly: JNK3 AlphaScreen Assay (AID 530; active = well fitted curve in either direction with a large enough effect, not every such curve was filed as active;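 note: kinase came from lysate of stimulated human HepG2 cells; signal reports phosphorylation of biotinylated GST-cJun 1-79 at Ser73 with 10 µM ATP; % is set by controls: 0 for no effect and ±100 for the full control effect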). The note with it: JNK3 lysate, c-Jun phosphorylation; series mostly up to 57.1 µM. An outline of the steps:
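Biotinylated GST-cJun(1-79) served as substrate for JNK3 in HepG2 lysates stimulated with IL-1beta and TNF-alpha. ATP was 10 uM final, pH 7.6. Ser73 phosphorylation was quantified by AlphaScreen (680 nm excitation).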

Test [6] has as its target Glucocorticoid receptor (Homo sapiens) (UniProt P04150). Put plainly: GR-GFP Redistribution (AID 450;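 active = compounds whose dose series gives a full or clear partial fitted curve of increased nuclear translocation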; note: potency is the fitted concentration of half-maximal effect). To be noted: U2OS GR-GFP nuclear translocation, laser cytometry, 2 h.
The target is the same in test [7]. Put plainly: GR-EFC Redistribution (AID 451). Note: potency is the fitted concentration of half-maximal effect. To be noted: CHO-K1 GR-EFC translocation, beta-gal luminescence, 2 h. The gist of the method: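 CHO-K1 cells stably expressing nuclear-localized β-gal enzyme acceptor and GR fused C-terminally to the enzyme donor fragment; ligand-driven nuclear translocation restores β-gal by complementation. Compounds titrated up to 46 uM final, 2 h at 37 °C; luminescence read.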

The nature of test [8]: Cell Viability - BJ (AID 421).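 Note: potency is the fitted concentration of half-maximal effect; cells exposed to compound for 40 hours at 37 °C before readout.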 To be noted: BJ fibroblast viability, qHTS. An outline of the steps:
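Luminescent ATP signal (CellTiter-Glo, 20 min at room temperature) served as the read-out of viable BJ cells after 40 hours of compound treatment. Responses were scaled between DMSO and 100 uM tamoxifen, and AC50 values were obtained by Hill modeling.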

A short description of test [9]: Cell Viability - Jurkat (AID 426;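 active = dose-dependent loss of cell ATP signal giving a full or clear fitted curve, ranked by lower potency value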; note: potency is the fitted concentration of half-maximal effect). The note with it: qHTS. The gist of the method:
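Cytotoxicity was scored as loss of cellular ATP, measured by luciferase-based luminescence, in Jurkat clone E6-1 cells after 40 h compound treatment; tamoxifen and doxorubicin served as positive controls.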

A short description of test [10]: Cell Viability - Hek293 (AID 427;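 active = compounds whose dose-response curve shows a full or clear partial loss of cell viability, called from curve shape rather than a numeric limit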;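 note: potency is the fitted concentration of half-maximal effect; cells exposed to compound for 40 hours at 37 °C before reading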). The note with it: qHTS. The gist of the method: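 Luminescent ATP read-out (CellTiter-Glo, 20 min RT) after 40 hr compound exposure at 37 °C in complete medium. Signal normalized to DMSO (basal) and 100 uM tamoxifen (100% inhibition); concentration-response fitted with the standard Hill equation to give AC50.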
Test [11] in a line: Cell Viability - HepG2 (AID 433).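 Note: potency is the fitted concentration of half-maximal effect; potency for ATP loss meaning cytotoxicity.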 The note with it: qHTS. The gist of the method:
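HepG2 cells, 1500 per well, treated 40 hr at 37 °C in complete medium; viability from intracellular ATP by CellTiter-Glo luminescence. Normalized to DMSO and 100 uM tamoxifen; AC50 from Hill fit of qHTS concentration-response.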

A short description of test [12]: Cell Viability - MRC5 (AID 434).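 Note: potency is the fitted concentration of half-maximal effect; potency reflects cytotoxicity seen as loss of intracellular ATP.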 To be noted: MRC5 lung fibroblast viability, qHTS. An outline of the steps:
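Decrease in intracellular ATP, quantified by luciferase light output, reflects compound toxicity toward MRC5 cells exposed for 40 hr in complete culture medium. Concentration-response curves, scaled between DMSO and 100 uM tamoxifen, gave AC50 values.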
(Quantitative high-throughput screening tests each substance at several concentrations.)

Test [13] in a line: Cell Viability - SK-N-SH (AID 435).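 Note: potency is the fitted concentration of half-maximal effect; compound exposure lasted 40 h at 37 °C.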 The note with it: SK-N-SH neuroblastoma cell viability qHTS. The gist of the method: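 SK-N-SH neuroblastoma cells (1500/well) treated 40 h at 37 °C in complete medium; viability read as cellular ATP by CellTiter-Glo luminescence. Normalized to DMSO and 100 uM tamoxifen; AC50 from Hill fits of qHTS concentration-response.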
Test [14] can be described thus: Cell Viability - N2a (AID 540; active = well fitted curve in the direction sought with a large enough effect; an effect the other way counts as inactive or inconclusive; note: nearly all actives have a fitted effect of over 45% in size; note: potency is the fitted concentration of half-maximal effect;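 for activity change, negative = cytotoxicity: plate controls were DMSO alone for no effect and tamoxifen control for full effect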). To be noted: N2a mouse neuroblastoma cell viability; activity change, negative = cytotoxicity: at 92.2 µM (top of the series). An outline of the steps:
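In this qHTS cytotoxicity screen, ATP-dependent luciferase luminescence reports viable N2a cells after a 40 hr compound exposure in complete culture medium. Potencies are AC50 values from standard Hill equation fits.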

Test [15] in a line: Cell Viability - NIH 3T3 (AID 541; active = well fitted curve in the direction sought with a large enough effect; an effect the other way counts as inactive or inconclusive; note: nearly all actives have a fitted effect of over 25% in size; note: potency is the fitted concentration of half-maximal effect;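 for activity change, negative = cytotoxicity: plate controls were DMSO alone for no effect and tamoxifen positive control for full effect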). The note with it: NIH 3T3 cell viability, qHTS; activity change, negative = cytotoxicity: at 92.2 µM (top of the series). The gist of the method:
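In this cytotoxicity screen, acute toxicity is scored as an ATP drop measured by CellTiter-Glo in NIH 3T3 fibroblasts following a 40 hr, 37 °C incubation with compound.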

Test [16] in a line: Cell Viability - HUV-EC-C (AID 542; active = well fitted curve in the direction sought with a large enough effect; an effect the other way counts as inactive or inconclusive; note: nearly all actives have a fitted effect of over 35% in size; note: potency is the fitted concentration of half-maximal effect). The note with it: HUV-EC-C endothelial cell viability, qHTS; series mostly up to 92.2 µM. An outline of the steps:
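Concentration-dependent ATP loss in HUV-EC-C cells is the measure. Exposure lasts 40 hr at 37 °C; luminescence follows CellTiter-Glo addition, and Hill fits give AC50.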

Test [17] is described as follows: Cell Viability - H-4-II-E (AID 543; active = well fitted curve in the direction sought with a large enough effect; an effect the other way counts as inactive or inconclusive; note: nearly all actives have a fitted effect of over 35% in size; note: potency is the fitted concentration of half-maximal effect). To be noted: H-4-II-E rat hepatoma viability; series mostly up to 92.2 µM. An outline of the steps:
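AC50 from Hill-modelled qHTS concentration-response curves. H-4-II-E rat hepatoma cells in complete medium, 40 hr exposure at 37 °C, viability by CellTiter-Glo ATP luminescence.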

Test [18] can be described thus: Cell Viability - SH-SY5Y (AID 544; active = well fitted curve in the direction sought with a large enough effect; an effect the other way counts as inactive or inconclusive; note: nearly all actives have a fitted effect of over 55% in size; note: potency is the fitted concentration of half-maximal effect). To be noted: SH-SY5Y neuroblastoma cell viability; series mostly up to 92.2 µM. An outline of the steps: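 Quantitative HTS in SH-SY5Y neuroblastoma cells, 40 hr treatment at 37 °C, ATP content by luciferase luminescence; AC50 from Hill fits.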
Test [19] is described as follows: Cell Viability - Renal Proximal Tubule (AID 545; active = well fitted curve in the direction sought with a large enough effect; an effect the other way counts as inactive or inconclusive; note: nearly all actives have a fitted effect of over 40% in size; note: potency is the fitted concentration of half-maximal effect;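 for activity change, negative = cytotoxicity: 0% = DMSO only and -100% = 100 µM tamoxifen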). To be noted: renal proximal tubule cells viability; series mostly up to 91.7 µM. An outline of the steps:
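Rat renal proximal tubule primary cells, 1000/well, exposed to compounds for 40 hr at 37 °C in complete medium; cellular ATP read by CellTiter-Glo luminescence. AC50 from concentration-response fitted with standard Hill equation.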

The nature of test [20]: Cell Viability - Mesenchymal (AID 546; active = well fitted curve in the direction sought with a large enough effect; an effect the other way counts as inactive or inconclusive;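 note: cells exposed to compound for 40 hours before reading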; note: potency is the fitted concentration of half-maximal effect;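 for activity change, negative = cytotoxicity: 0% = DMSO only and -100% = 100 µM tamoxifen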). To be noted: mesenchymal cells viability, qHTS; activity change, negative = cytotoxicity: at 91.7 µM (top of the series). An outline of the steps:
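In this qHTS cytotoxicity format, glomerulus-derived human mesenchymal kidney cells received compound for 40 hr, then luciferase-based ATP quantitation. Concentration-response data were fitted with the Hill equation.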

The text below walks through data of PubChem BioAssay (NCATS).

Values joined by “and” are separate entries in the source; they are usually repeats but may differ in a detail not shown here. Equal values may be shown once. Results filed as inconclusive are left out. More than one record can exist for a structure, and the calls need not agree. Active and inactive are the calls of the source. Unless noted, calls come from the whole dose curve.

Glucocorticoid receptor (Homo sapiens), sequence (P04150 whole entry, looked up, the tested form may be a part): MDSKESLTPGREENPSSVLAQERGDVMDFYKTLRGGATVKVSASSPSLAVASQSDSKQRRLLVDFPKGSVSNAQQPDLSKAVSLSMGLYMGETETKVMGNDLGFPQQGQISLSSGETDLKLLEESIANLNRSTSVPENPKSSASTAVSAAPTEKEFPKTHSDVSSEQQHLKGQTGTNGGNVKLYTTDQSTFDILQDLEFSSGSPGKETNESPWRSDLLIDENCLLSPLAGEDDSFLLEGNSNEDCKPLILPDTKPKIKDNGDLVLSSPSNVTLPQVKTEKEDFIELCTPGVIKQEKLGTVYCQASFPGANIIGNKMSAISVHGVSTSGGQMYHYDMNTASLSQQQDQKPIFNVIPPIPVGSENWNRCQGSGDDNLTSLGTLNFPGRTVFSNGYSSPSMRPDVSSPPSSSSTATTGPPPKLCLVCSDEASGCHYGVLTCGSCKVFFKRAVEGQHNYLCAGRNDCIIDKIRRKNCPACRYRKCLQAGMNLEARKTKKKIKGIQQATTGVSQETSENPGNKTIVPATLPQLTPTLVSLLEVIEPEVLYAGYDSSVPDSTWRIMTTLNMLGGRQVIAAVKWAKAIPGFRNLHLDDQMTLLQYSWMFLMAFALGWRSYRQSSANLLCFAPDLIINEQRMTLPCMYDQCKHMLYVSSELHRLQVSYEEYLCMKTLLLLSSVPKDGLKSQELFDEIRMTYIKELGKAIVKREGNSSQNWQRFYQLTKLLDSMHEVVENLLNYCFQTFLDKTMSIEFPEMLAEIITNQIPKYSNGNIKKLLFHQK
Cytochrome P450 1A2 (Homo sapiens), sequence (P05177 whole entry, looked up): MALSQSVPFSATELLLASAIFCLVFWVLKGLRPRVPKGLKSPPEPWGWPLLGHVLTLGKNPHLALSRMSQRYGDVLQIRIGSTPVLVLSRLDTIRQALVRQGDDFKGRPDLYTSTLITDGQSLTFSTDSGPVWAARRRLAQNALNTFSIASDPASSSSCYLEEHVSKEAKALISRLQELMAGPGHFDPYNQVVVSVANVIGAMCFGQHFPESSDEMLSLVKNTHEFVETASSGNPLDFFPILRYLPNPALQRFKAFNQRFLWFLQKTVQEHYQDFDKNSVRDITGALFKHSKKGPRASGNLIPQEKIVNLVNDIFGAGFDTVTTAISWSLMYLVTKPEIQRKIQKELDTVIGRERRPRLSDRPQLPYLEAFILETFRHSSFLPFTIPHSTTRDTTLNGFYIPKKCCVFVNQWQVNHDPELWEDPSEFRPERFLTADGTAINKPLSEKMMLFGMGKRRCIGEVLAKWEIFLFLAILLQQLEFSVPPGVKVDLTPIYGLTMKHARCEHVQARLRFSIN

Consider `C[C@H](N)[C@H](O)c1ccc(O)c(O)c1`, for which the result in test [1], in test [4] and in [5] was inactive. In test [2], the Potency entry is “inactive”. Besides, the activity change, negative = inhibition in [3] (at 17.2 µM (top of the series)) was -6.73% (inactive); in [3] (at 38 µM (top of the series)), 1.06% (inactive).

For the compound `OC(c1ccccc1)(c1ccccc1)C1CCNCC1`, the outcome in test [1], in [4] and in test [5] was inactive. Also, the Potency result in test [2] is “inactive”. The Potency in test [6] and in test [7] was > 20.6 µM (inactive) in each case.

In the case of `COP(=O)(OC)OC=C(Cl)Cl`, the Potency in test [8] is > 92 µM (inactive); in test [9] it was > 92 µM (inactive); in test [10], > 92 µM (inactive); in [11], > 92 µM (inactive); in [12] it was 30.9 µM (active) and > 92 µM (inactive); in test [13], > 92 µM (inactive). In addition, the Potency in [15] was 12.6 µM (active); in test [18] it was 15.8 µM (active). The result in test [5] was inactive. The Potency entry in test [14], in test [16], in test [17], in [19] and in test [20] was “inactive” in each case.

Regarding `CN(C)C(=S)SSC(=S)N(C)C`, the Potency is 12.5 µM (active) in test [9]; 14.5 µM (active) in [10]; 66.9 µM (active) in [11]; 13.2 µM (active) in test [12]; 8.36 µM (active) in test [13]; 5.01 µM (active) in [14]. In addition, the Potency in [16] is 15.8 µM (active); in test [17] it was 3.98 µM (active); in test [18] it was 0.0158 µM (active); in test [19], 20 µM (active). The call in test [5] was inactive. Moreover, the activity change, negative = cytotoxicity in test [20] is -103% (active).

Turning to `C[C@@H]1C[C@@H]([C@H](O)CC2CC(=O)NC(=O)C2)C(=O)[C@@H](C)C1`, the Potency in [8] is > 92 µM (inactive); in test [9], 301 nM (active) and 142 nM (active); in test [10], 129 nM (active) and 167 nM (active); in [11] it was > 92 µM (inactive); in [12] it was > 92 µM (inactive); in test [13], > 92 µM (inactive). For the same compound, the Potency in test [14] was 0.126 µM (active); in [15] it was 100 nM (active) and 126 nM (active); in [16], 0.1 µM (active); in test [17], 126 nM (active) and 100 nM (active); in test [18], 63.1 nM (active) and inactive; in test [20], 79.4 nM (active) and 50.1 nM (active). Besides, the compound was called inactive in test [5].

With `CNC(=O)Oc1cccc2ccccc12`, the Potency in test [8], in test [10], in test [11], in test [12] and in test [13] was > 92 µM (inactive) each time. Further, the result in test [5] was inactive. In addition, the Potency entry in [14], in test [16], in test [17], in test [19] and in test [20] was “inactive” throughout.

Consider `O=C(CCl)c1ccc(Cl)cc1Cl`, for which the Potency in test [8] is 47.1 µM (active); in test [9], 0.345 µM (active); in test [11], 47.9 µM (active); in test [13], 9.56 µM (active); in test [14], 31.6 µM (active); in [17], 10 µM (active). For the same compound, the Potency is 1.26 µM (active) in test [18] and 31.6 µM (active) in test [20]. The call in test [5] was inactive. Also, the activity change, negative = cytotoxicity in test [15] is -145% (active).

As to `Clc1ccc(CSC(Cn2ccnc2)c2ccc(Cl)cc2Cl)cc1` (stereo unspecified), the outcome in [1] was inactive.

As for `O=C(O)c1nn(Cc2ccc(Cl)cc2Cl)c2ccccc12`, the outcome in [1] and in test [5] was inactive. Further, in [2], the Potency result was “inactive”. In [3] (at 38 µM (top of the series)), the activity change, negative = inhibition was -9.69% (inactive). In addition, the Potency in [6] and in test [7] was > 46 µM (inactive) in each case.

On to `CN1[C@@H]2CC[C@H]1CC(OC(=O)c1cc(Cl)cc(Cl)c1)C2` (stereo partly specified), for which the result in test [1], in test [4] and in test [5] was inactive. Also, the Potency result in test [2] was “inactive”. The Potency in [6] and in [7] was > 46 µM (inactive) in each case.

In the case of `COC(=O)C1=CCCN(C)C1`, the result in test [1], in [4] and in [5] was inactive. Moreover, the Potency result in test [2] is “inactive”. The Potency in test [6] was > 46 µM (inactive) and > 20.6 µM (inactive); in test [7], > 46 µM (inactive) and > 20.6 µM (inactive).

For the compound `CC[n+]1c(-c2ccccc2)c2cc(N)ccc2c2ccc(N)cc21`, the Potency is 26.8 µM (active) in test [9], > 92 µM (inactive) in [12], > 92 µM (inactive) in [13] and 31.6 µM (active) in test [20]. In addition, the activity change, negative = cytotoxicity in [14] is -81.5% (active).
